The results in this text go back to PubChem BioAssay (NCI).

About 79,000 compounds went through this panel and 15% of them were active in at least one assay; those are over-represented in the sample as a whole. Unmarked numbers belong to inactive results. Calls of active or inactive are those of the source. Cut-off read from the data, not from the text of the source: active = growth inhibition above about 70%; inactive = the rest.

The nature of assay [1]: NCI Yeast Anticancer Drug Screen. Data for the rad50 strain (AID 155).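 Note: 0% = growth of vehicle-only cultures of the same strain.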 The note with it: S. cerevisiae rad50 strain growth inhibition, active compounds read high. In a few lines: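 Yeast carrying a defined DNA repair defect were exposed to test compounds, and growth was compared with vehicle-treated controls to give percent inhibition.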
The nature of assay [2]: NCI Yeast Anticancer Drug Screen. Data for the mec2-1 strain (AID 157). The note with it: S. cerevisiae mec2-1 strain, active compounds read high. Summed up: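 Growth inhibition is read against vehicle-treated controls after compound exposure of the mec2-1 yeast strain, which is defective in DNA damage repair or cell cycle control.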
A short description of assay [3]: NCI Yeast Anticancer Drug Screen. Data for the sgs1 mgt1 strain (AID 161).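 Note: 0% = growth of cultures given vehicle only.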 The note with it: S. cerevisiae sgs1 mgt1 strain, active compounds read high. Summed up: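 Yeast cells carrying a defined DNA-repair defect were exposed to test compounds. Growth inhibition was measured relative to vehicle-treated controls.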
Assay [4] is described as follows: NCI Yeast Anticancer Drug Screen. Data for the cln2 rad14 strain (AID 165).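 Note: 0% = growth equal to vehicle treated cultures.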 The note with it: S. cerevisiae cln2 rad14 strain, active compounds read high. In a few lines: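 Growth inhibition, relative to vehicle-treated controls, is the read-out. The test organism is a yeast strain with defined genetic alterations, cln2 rad14.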
Assay [5] can be described thus: NCI Yeast Anticancer Drug Screen. Data for the bub3 strain (AID 167). The note with it: S. cerevisiae bub3 mutant strain, active compounds read high. In a few lines: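 Compounds were applied to a genetically altered yeast strain carrying a cell-cycle control defect. Growth inhibition was scored against vehicle-treated controls.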
The nature of assay [6]: NCI Yeast Anticancer Drug Screen. Data for the mlh1 rad18 strain (AID 175). The conditions noted are these: S. cerevisiae mlh1 rad18 strain growth inhibition, active compounds read high. In a few lines:
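Cells of a genetically altered yeast strain, deficient in DNA damage repair, were treated with compound. Their growth was then compared with that of vehicle-treated cultures to give inhibition.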

[7] abbreviates: at 5.0 µM (retest, dose inferred, filed as 0.5).
The mark [8] stands for this setting: at 50.0 µM (retest, dose inferred, filed as 5.0).

As to `CCOC(=O)Cc1csc2[n+]1C(=O)/C(=C/c1ccc(OC)c(OC)c1)S2`, the growth inhibition was -11% in assay [1] (setting [7]); 11% in assay [1] (setting [8]); 95.2% (active) in assay [1] (at 50.0 µM); -14% in assay [2] (setting [7]); 10% in assay [2] (setting [8]); 94.2% (active) in assay [2] (at 50.0 µM). Besides, the growth inhibition is -11% in assay [3] (setting [7]); 14% in assay [3] (setting [8]); 94.2% (active) in assay [3] (at 50.0 µM); -1% in assay [4] (setting [7]); 8% in assay [4] (setting [8]); 93% (active) in assay [4] (at 50.0 µM). Moreover, the growth inhibition in assay [5] (setting [7]) was -22%; in assay [5] (setting [8]), -2%; in assay [5] (at 50.0 µM) it was 95.7% (active); in assay [6] (setting [7]), -17%; in assay [6] (setting [8]), 17%; in assay [6] (at 50.0 µM), 93% (active).

For the compound `c1ccc(SSc2ccccn2)nc1`, the growth inhibition is 17% in assay [1] (setting [7]); 99% (active) in assay [1] (setting [8]); 96.5% (active) in assay [1] (at 50.0 µM); 69% in assay [2] (setting [7]); 99% (active) in assay [2] (setting [8]); 99.7% (active) in assay [2] (at 50.0 µM). Moreover, the growth inhibition is 49% in assay [3] (setting [7]); 99% (active) in assay [3] (setting [8]); 53.1% in assay [3] (at 50.0 µM); 0% in assay [4] (setting [7]); 99% (active) in assay [4] (setting [8]); 99.5% (active) in assay [4] (at 50.0 µM). Moreover, the growth inhibition in assay [5] (setting [7]) is 50%; in assay [5] (setting [8]) it was 99% (active); in assay [5] (at 50.0 µM) it was 99.5% (active); in assay [6] (setting [7]) it was 62%; in assay [6] (setting [8]), 99% (active); in assay [6] (at 50.0 µM), 99.5% (active).

Regarding `COc1c([N+](=O)[O-])cc(-c2ccccc2)cc1[N+](=O)[O-]`, the growth inhibition in assay [1] (setting [7]) is -4%; in assay [1] (setting [8]) it was 89% (active); in assay [1] (at 50.0 µM), 69.9%; in assay [2] (setting [7]), 10%; in assay [2] (setting [8]) it was 98% (active); in assay [2] (at 50.0 µM), 65.3%. The growth inhibition was 14% in assay [3] (setting [7]); 93% (active) in assay [3] (setting [8]); 77.8% (active) in assay [3] (at 50.0 µM); -2% in assay [4] (setting [7]); 58% in assay [4] (setting [8]); 67.5% in assay [4] (at 50.0 µM). For the same compound, the growth inhibition in assay [5] (setting [7]) was 5%; in assay [5] (setting [8]), 63%; in assay [5] (at 50.0 µM), 74.2% (active); in assay [6] (setting [7]) it was 26%; in assay [6] (setting [8]), 96% (active); in assay [6] (at 50.0 µM) it was 83.2% (active).

In the case of `Cc1cc([N+](=O)[O-])c2nnnn2c1`, the growth inhibition in assay [1] (setting [7]) is 5%; in assay [1] (setting [8]), 59%; in assay [1] (at 50.0 µM) it was -1.75%; in assay [2] (setting [7]) it was 2%; in assay [2] (setting [8]), 28%; in assay [2] (at 50.0 µM), 1.4%. Also, the growth inhibition in assay [3] (setting [7]) is 0%; in assay [3] (setting [8]) it was 31%; in assay [3] (at 50.0 µM), -15.2%; in assay [4] (setting [7]) it was -1%; in assay [4] (setting [8]) it was 4%; in assay [4] (at 50.0 µM), -9.75%. In addition, the growth inhibition in assay [5] (setting [7]) is -1%; in assay [5] (setting [8]), 28%; in assay [5] (at 50.0 µM) it was 22.4%; in assay [6] (setting [7]) it was 7%; in assay [6] (setting [8]) it was 65%; in assay [6] (at 50.0 µM) it was 34%.

As to `Clc1ccc(/C(=C/c2ccccc2)Cn2ccnc2)cc1`, the growth inhibition in assay [1] (setting [7]) was 88% (active); in assay [1] (setting [8]) it was 93% (active); in assay [1] (at 50.0 µM), 75.6% (active); in assay [2] (setting [7]) it was 64%; in assay [2] (setting [8]), 86% (active); in assay [2] (at 50.0 µM) it was 78.8% (active). In addition, the growth inhibition was 86% (active) in assay [3] (setting [7]); 90% (active) in assay [3] (setting [8]); 75% (active) in assay [3] (at 50.0 µM); 85% (active) in assay [4] (setting [7]); 83% (active) in assay [4] (setting [8]); 70.5% (active) in assay [4] (at 50.0 µM). For the same compound, the growth inhibition is 70% (active) in assay [5] (setting [7]); 93% (active) in assay [5] (setting [8]); 81% (active) in assay [5] (at 50.0 µM); 83% (active) in assay [6] (setting [7]); 90% (active) in assay [6] (setting [8]); 78.5% (active) in assay [6] (at 50.0 µM).

With `C/C(=N\N(C)C(=S)Nc1ccccc1)c1ccccn1`, the growth inhibition in assay [1] (setting [7]) is -2%; in assay [1] (setting [8]), 11%; in assay [1] (at 50.0 µM), 93.5% (active); in assay [2] (setting [7]) it was -4%; in assay [2] (setting [8]), 9%; in assay [2] (at 50.0 µM), 63.2%. The growth inhibition was -6% in assay [3] (setting [7]); 22% in assay [3] (setting [8]); 71.7% (active) in assay [3] (at 50.0 µM); -5% in assay [4] (setting [7]); -18% in assay [4] (setting [8]); 54.9% in assay [4] (at 50.0 µM). Besides, the growth inhibition in assay [5] (setting [7]) is -12%; in assay [5] (setting [8]) it was 36%; in assay [5] (at 50.0 µM) it was 82% (active); in assay [6] (setting [7]), -10%; in assay [6] (setting [8]) it was 65%; in assay [6] (at 50.0 µM) it was 61.8%.

On to `Oc1ccc(O)c2nc3ccccc3nc12`, for which the growth inhibition in assay [1] (setting [7]) is 20%; in assay [1] (setting [8]), 97% (active); in assay [1] (at 50.0 µM) it was 50.8%; in assay [2] (setting [7]), 3%; in assay [2] (setting [8]), 97% (active); in assay [2] (at 50.0 µM) it was 33.8%. In addition, the growth inhibition in assay [3] (setting [7]) was 8%; in assay [3] (setting [8]) it was 98% (active); in assay [3] (at 50.0 µM), 24.1%; in assay [4] (setting [7]) it was 2%; in assay [4] (setting [8]) it was 98% (active); in assay [4] (at 50.0 µM) it was -1.85%. Moreover, the growth inhibition is 6% in assay [5] (setting [7]); 98% (active) in assay [5] (setting [8]); 68.2% in assay [5] (at 50.0 µM); 24% in assay [6] (setting [7]); 97% (active) in assay [6] (setting [8]); 76.4% (active) in assay [6] (at 50.0 µM).

Consider `CC(=O)OC/C=C/CCCOC(C)=O`, for which the growth inhibition in assay [1] (setting [7]) is -15%; in assay [1] (setting [8]), 4%; in assay [1] (at 50.0 µM), 77.8% (active); in assay [2] (setting [7]), -12%; in assay [2] (setting [8]) it was -17%; in assay [2] (at 50.0 µM) it was 64.3%. Moreover, the growth inhibition in assay [3] (setting [7]) was -7%; in assay [3] (setting [8]) it was 5%; in assay [3] (at 50.0 µM), 84% (active); in assay [4] (setting [7]) it was 38%; in assay [4] (setting [8]), 31%; in assay [4] (at 50.0 µM) it was 77.9% (active). Also, the growth inhibition in assay [5] (setting [7]) is 17%; in assay [5] (setting [8]), 19%; in assay [5] (at 50.0 µM), 80.3% (active); in assay [6] (setting [7]), 5%; in assay [6] (setting [8]), -5%; in assay [6] (at 50.0 µM), 62.6%.

With `O=c1c(O)cc2c(O)oc3c(=O)c(O)c(O)c4c(O)oc1c2c43`, the growth inhibition is 58% in assay [1] (setting [7]); 96% (active) in assay [1] (setting [8]); 88.4% (active) in assay [1] (at 50.0 µM); 23% in assay [2] (setting [7]); 93% (active) in assay [2] (setting [8]); 57.2% in assay [2] (at 50.0 µM). In addition, the growth inhibition in assay [3] (setting [7]) was 41%; in assay [3] (setting [8]) it was 90% (active); in assay [3] (at 50.0 µM), 67.2%; in assay [4] (setting [7]) it was 12%; in assay [4] (setting [8]) it was 90% (active); in assay [4] (at 50.0 µM), 50.3%. Moreover, the growth inhibition in assay [5] (setting [7]) was 25%; in assay [5] (setting [8]), 90% (active); in assay [5] (at 50.0 µM), 85% (active); in assay [6] (setting [7]) it was 41%; in assay [6] (setting [8]), 96% (active); in assay [6] (at 50.0 µM), 66.2%.

For the compound `COC1CC(OC(=O)c2ccccc2)C(OC(=O)c2ccccc2)C(C)O1` (stereo not given), the growth inhibition is -5% in assay [1] (setting [7]); -4% in assay [1] (setting [8]); 9.1% in assay [1] (at 50.0 µM); -2% in assay [2] (setting [7]); -2% in assay [2] (setting [8]); 6.1% in assay [2] (at 50.0 µM). The growth inhibition in assay [3] (setting [7]) was -2%; in assay [3] (setting [8]), -1%; in assay [3] (at 50.0 µM) it was 7.75%; in assay [4] (setting [7]), -4%; in assay [4] (setting [8]), -12%; in assay [4] (at 50.0 µM), -16.4%. Moreover, the growth inhibition in assay [5] (setting [7]) is 44%; in assay [5] (setting [8]), 64%; in assay [5] (at 50.0 µM), 83.9% (active); in assay [6] (setting [7]) it was -1%; in assay [6] (setting [8]), 2%; in assay [6] (at 50.0 µM), 1.9%.
